KCNQ2 pot – enhances the rat KCNQ2 potassium channel. B-score at 10 µM. AID 2239. 0.54% of 310,000 active. CHO-K1 KCNQ2, FluxOR thallium flux fluorescence; hits give high values. O88943;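 active = fluorescence ratio B-score at least 3 SD of library B-scores, with initial fluorescence B-score within 3 of them, cut at about 5.3 in these data; same plate scores as AID 2156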;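 also: B-score of peak minus minimum over baseline fluorescence ratio after K+ and Tl+ stimulus; positive B-score means potentiation of KCNQ2 with more thallium influx and brighter signal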
KCNQ2 block – KCNQ2 (rat) channel inhibition | AID 2156 | CHO-K1 KCNQ2, FluxOR thallium flux, 20 min; hits give low values | B-score at 10 µM | 1.1% of 310,000 active | O88943;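 active = fluorescence ratio B-score at most minus 3 library SDs, with starting brightness B-score within 2 library SDs, cut at about -5.5 in these data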
Kir21 conf inh – confirmation of mouse Kir2.1 potassium channel inhibitors; AID 2032; Tl flux remaining, % of negative control (hits give low values), % at 10 µM; 41% of 2,300 active; shares compounds with KCNQ2 pot; Kir2.1-expressing cells, FluxOR thallium flux fluorescence; hits give low values;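 active = Primary-screen hit whose thallium flux fell at least 3 control SD below untreated wells in both duplicates, with normal baseline fluorescence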;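 also: 0% = blank wells without stimulus and 100% = stimulated no-compound controls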
Target sequence (P35561 whole entry, looked up): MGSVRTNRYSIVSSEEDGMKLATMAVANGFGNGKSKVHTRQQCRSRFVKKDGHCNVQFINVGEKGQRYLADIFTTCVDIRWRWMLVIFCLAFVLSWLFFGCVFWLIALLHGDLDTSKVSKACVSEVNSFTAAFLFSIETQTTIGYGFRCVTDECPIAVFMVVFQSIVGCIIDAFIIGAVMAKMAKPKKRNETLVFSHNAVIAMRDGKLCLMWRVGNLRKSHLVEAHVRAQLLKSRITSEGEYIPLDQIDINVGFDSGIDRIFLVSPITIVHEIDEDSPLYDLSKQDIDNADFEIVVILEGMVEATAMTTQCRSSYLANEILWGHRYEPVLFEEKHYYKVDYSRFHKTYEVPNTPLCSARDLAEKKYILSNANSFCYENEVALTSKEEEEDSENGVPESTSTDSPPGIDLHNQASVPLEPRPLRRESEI
HEK293 Tl flux – alters thallium flux in parental HEK293 cells, Kir2.1 counter-screen; FluxOR signal as % of negative control (100 = no effect), % at 10 µM; 19% of 2,300 active; FluxOR thallium flux fluorescence; 0% = unstimulated blank wells; shares compounds with KCNQ2 pot;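 active = dye signal at least 3 control SD above or below untreated wells in both duplicates, raw fluorescence within 3, either direction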;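 also: percent is based on the flux ratio of peak minus minimum fluorescence over baseline F0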
CHO-K1 Tl ctr – parental CHO-K1 activity in KCNQ2 potentiator counter-screen | shares compounds with KCNQ2 pot | parental CHO-K1 cells, FluxOR thallium flux fluorescence; zero = vehicle mean+3SD, 100% = vehicle-minus-blank window | activity increase over 3SD of controls, % at 10 µM | 43% of 1,200 active | AID 2282;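 active = signal rise of at least 3 SD above the untreated control mean, in both duplicate wells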;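 also: counter screen of KCNQ2 potentiator hits so any rise reflects channel-independent effects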
KCNQ1 pot spec – tests whether KCNQ2 potentiators also act on human KCNQ1 | shares compounds with KCNQ2 pot | CHO KCNQ1 stable, FluxOR thallium flux fluorescence; beyond 3SD, as % of vehicle-control signal | activation over 3SD threshold, % at 10 µM | 28% of 1,200 active | AID 2283;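 active = fluorescence ratio rise of at least 3 SD of vehicle wells above their mean, in both replicate wells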;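 also: 0% = vehicle mean plus 3 SD and 100% = vehicle minus unstimulated blank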
KCNQ2 pot confirm – rat KCNQ2 channel potentiator confirmation; shares compounds with KCNQ2 pot; CHO-KCNQ2 cells, FluxOR thallium flux fluorescence; potentiation, less the hit threshold, % at 10 µM; 68% of 1,200 active;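 active = fluorescence ratio rising 3 SD or more over the vehicle control mean in both replicates, plus primary screen hit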;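 also: peak minus minimum thallium fluorescence divided by baseline after K/Tl stimulus; 0% = vehicle mean plus 3 SD and 100% = vehicle minus unstimulated blank difference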
Kir21 spec – selectivity of KCNQ2 potentiators: effect on mouse Kir2.1; 2% of 1,200 active; AID 2345; HEK293 Kir2.1, FluxOR thallium flux fluorescence; shares compounds with KCNQ2 pot; activity over 3SD threshold, % at 10 µM;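 active = fluorescence ratio rise of at least 3 SD above the vehicle-control mean, seen in both replicates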;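 also: 0% = vehicle mean plus 3 SD and 100% = vehicle minus no-stimulus blank window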
KCNQ2 W236L MoA – KCNQ2 potentiators acting on retigabine-insensitive rat KCNQ2 W236L mutant. CHO KCNQ2-W236L, automated patch clamp current. current increase over 3SD of negative controls (%), hits give high values, % at 25 µM. 10% of 940 active. AID 2558. shares compounds with KCNQ2 pot;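 active = current increase at least 3 SD of the untreated controls above them in both duplicate recordings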
Numbers without * were called inactive; i = inactive; x = not tested or not shown. Most compounds without a hit are left out; they make up all but 1.6% or so of the library.

SMILES | KCNQ2 pot | KCNQ2 block | Kir21 conf inh | HEK293 Tl flux | others
O=C(Cc1ccc(F)cc1)Nc1c(C(=O)N2CCN(c3ncccn3)CC2)oc2ccccc12 | 0.04 | i | x | x
CCOC(=O)C1CCN(C(=O)COC(=O)c2ccccc2C(=O)c2ccc(Cl)cc2)CC1 | 0.3 | i | x | x
CCCCn1c(N)c(N(CCOC)C(=O)COC(=O)C(C)(C)Oc2ccc(Cl)cc2)c(=O)[nH]c1=O | x | i | x | x
Cn1c(=S)[nH]c2sc3c(c2c1=O)CCC(C(C)(C)C)C3 (stereo not given) | 18* | i | i | 467%* | CHO-K1 Tl ctr=-1;KCNQ1 pot spec=-11;KCNQ2 pot confirm=85*;Kir21 spec=1.4*;KCNQ2 W236L MoA=i
Cc1ccc(C(=O)NCCN2C3=NC[C@@H](Cc4ccccc4)N3C[C@H]2Cc2ccc(O)cc2)cc1Br | x | i | 54%* | i
Cc1occc1C(=O)Nc1ccc2ccccc2c1 | 13* | i | i | i | CHO-K1 Tl ctr=105*;KCNQ1 pot spec=-17;KCNQ2 pot confirm=60*;Kir21 spec=-30;KCNQ2 W236L MoA=i
CCC(C)c1ccc(C(C)NC(=S)NCc2ccc(F)cc2)cc1 (stereo not given) | 5.2 | i | x | x
C/C(=C/c1ccccc1)C(=O)N1CCN(c2ccccc2F)CC1 | x | i | x | x
O=C(NCC1CCCN1S(=O)(=O)c1cccs1)c1cccc(F)c1 (stereo not given) | 1.2 | i | x | x
O=S(=O)(Nc1ccccc1N1CCOCC1)c1ccc(F)c(Cl)c1 | x | i | 46%* | i
COc1ccc(C(=O)N2CCCCCC2)cc1S(=O)(=O)N1CCOCC1 | 0.42 | i | x | x
CCOC(=O)c1cccc(OCC(O)CNCCOc2ccccc2F)c1 (stereo not given) | 0.64 | i | x | x
O=C(/C=C/c1ccccc1)n1cnnc1SC/C=C/c1ccccc1 | x | i | i | i
Cc1ccc(OCC(O)CN2CCC(Cc3ccccc3)CC2)c(C)c1 (stereo not given) | x | i | x | x
COC(=O)c1cc(=O)n(Cc2ccc(OC)c(OC)c2)c(=Nc2ccc(F)cc2)s1 | x | i | x | x
Cc1cc(C(=O)NNC2CC(=O)N(c3ccc4ccccc4c3)C2=O)c(C)o1 (stereo not given) | 1.9 | i | x | x
Cc1cc2[nH]c3c(c[n+](C)c4ccccc34)c2cc1C | x | i | i | i
CCc1c(C)nc2cc(-c3cccc(Br)c3)[nH]n2c1=O | 2.1 | i | x | x
CC1(C)Cc2c(sc(NC(=O)C(=O)N3CCCCC3)c2C(N)=O)CO1 | x | i | x | x
C=CCSC1=C(C#N)C(c2ccccc2)CC(=O)N1 (stereo not given) | 0.71 | i | x | x
CC(C)c1ccc(NC(=O)C2CC3CCC2C3)cc1 (stereo not given) | 26* | i | i | i | CHO-K1 Tl ctr=30*;KCNQ1 pot spec=-12;KCNQ2 pot confirm=66*;Kir21 spec=-23;KCNQ2 W236L MoA=i
CCN(CC(=O)N1CCCC1)S(=O)(=O)c1ccc(OC)cc1 | 0.62 | i | x | x
COc1ccc(C(O)(CCC(C)C)C(CN2CCOCC2)c2ccc(Cl)cc2)cc1 (stereo not given) | 6.4* | i | i | i | CHO-K1 Tl ctr=-24;KCNQ1 pot spec=46*;KCNQ2 pot confirm=-4;Kir21 spec=-30
CCCOc1ccc(C(=O)NNC(=S)NC(=O)c2ccccc2)cc1 | 20* | i | i | i | CHO-K1 Tl ctr=-5;KCNQ1 pot spec=3.3*;KCNQ2 pot confirm=-18;Kir21 spec=-29
Cn1cc(C(=O)C(=O)NC2CCCCC2)c2ccccc21 | x | i | x | x
SMILES | KCNQ2 pot | KCNQ2 block | Kir21 conf inh | HEK293 Tl flux | others
C=CCc1cc(OC)ccc1OCCOCCN1CCc2ccccc2C1 | x | i | 18%* | i
Cc1ccc(C)c(NS(=O)(=O)c2cc(C(=O)NCCSC3CCCCC3)ccc2C)c1 | x | i | x | x
CC1=CC(C)(C)NC(=S)N1c1ccc(C)c(C)c1 | 0.02 | i | x | x
O=C(CN1C(=O)NC2(CCCCCC2)C1=O)c1ccc(Cl)s1 | x | i | x | x
CC(C)(C)[C@H]1C=C(C(=O)NCc2ccccc2)O[C@@H](OCCCCO)C1 | x | i | x | x
CCOc1ccc(NC(=S)N2CCN(C/C=C/c3ccccc3)CC2)cc1 | 3.7 | i | x | x
Cc1cccc(NC(=O)CCC(=O)N/N=C/c2ccco2)c1 | x | i | x | x
CC(Nc1ncnc2sccc12)c1ccccc1 (stereo not given) | x | i | x | x
CCc1ccc(C(C)NC(=O)C2CCCC2)cc1 (stereo not given) | 12* | i | i | i | CHO-K1 Tl ctr=9.3*;KCNQ1 pot spec=-12;KCNQ2 pot confirm=18*;Kir21 spec=-16;KCNQ2 W236L MoA=i
Cc1ccc(/C=C/C(=O)c2ccccc(=O)c2O)cc1C | 6.1* | i | i | i | CHO-K1 Tl ctr=-6;KCNQ1 pot spec=-23;KCNQ2 pot confirm=0.8*;Kir21 spec=-33;KCNQ2 W236L MoA=i
O=c1c2ccc(Cl)cc2nc(-c2ccc([N+](=O)[O-])cc2)n1O | 14* | i | i | 304%* | CHO-K1 Tl ctr=5.3*;KCNQ1 pot spec=-14;KCNQ2 pot confirm=42*;Kir21 spec=-13;KCNQ2 W236L MoA=i
O=C(O)Cn1c2c(c3ccccc31)CSc1ccc(Cl)cc1-2 | x | i | x | x
O=C(CCC1CCCC1)NNC(=O)c1cccc(Cl)c1 | 6.1* | i | i | i | CHO-K1 Tl ctr=106*;KCNQ1 pot spec=-18;KCNQ2 pot confirm=15*;Kir21 spec=-11;KCNQ2 W236L MoA=i
COc1ccc2c(C(=O)c3ccc(Cl)cc3)n(CCCC(N)=O)[n+]([O-])c2c1 | 0.22 | i | x | x
COc1ccc(OC)c(C(C)NC(=O)Nc2ccccc2)c1 (stereo not given) | 9.6* | i | x | x | CHO-K1 Tl ctr=-9;KCNQ1 pot spec=-12;KCNQ2 pot confirm=33*;Kir21 spec=-64;KCNQ2 W236L MoA=i
OCCNCc1c(OCc2ccc(Cl)cc2)ccc2ccccc12 | 0.51 | i | 37%* | i
COc1ccccc1NC(=O)c1c(N=Cc2ccccc2O)cnn1C | 12* | i | i | i | CHO-K1 Tl ctr=47*;KCNQ1 pot spec=64*;KCNQ2 pot confirm=-12;Kir21 spec=-28
Cc1cc(-c2ccc(S(=O)(=O)N(C)Cc3ccccc3)cc2)on1 | x | i | x | x
O=C(COC(=O)/C=C/c1cccs1)Nc1cccc(S(=O)(=O)N2CCCC2)c1 | 1.6 | i | x | x
CC(NS(=O)(=O)c1ccc(Br)cc1)c1ccccc1 (stereo not given) | x | i | 47%* | i
O=c1c2ccccc2nc(-c2ccco2)n1/N=C/c1ccco1 | 2.8 | i | x | x
Cc1cc(S(=O)(=O)Nc2cc(C)c(O)c(C)c2)c(C)s1 | x | i | 72%* | i
Cc1ccc(/C=C/C(=O)OCc2nc(N)nc(Nc3ccccc3C)n2)o1 | 6.9* | i | i | i | CHO-K1 Tl ctr=144*;KCNQ1 pot spec=-6;KCNQ2 pot confirm=2.1*;Kir21 spec=-46;KCNQ2 W236L MoA=i
C=CCn1c(SCC)nc2sc3c(c2c1=O)CCc1ccccc1-3 | x | i | x | x
C=CCOc1ccc(CNn2cn[nH]c2=S)cc1 | 0.06 | i | x | x
CC(C)NS(=O)(=O)c1ccc(NCCCn2ccnc2)c([N+](=O)[O-])c1 | 0.11 | i | x | x
CCS(=O)(=O)n1nc(NCc2cccc(OC)c2)nc1NCc1cccc(OC)c1 | 15* | i | x | x | CHO-K1 Tl ctr=78*;KCNQ1 pot spec=-7;KCNQ2 pot confirm=-25;Kir21 spec=-50
Cc1ccc(S(=O)(=O)NC(=S)NC2CCCCC2)cc1 | 4.1 | i | x | x

Assay outcomes: PubChem BioAssay, Johns Hopkins Ion Channel Center
